# From PubChem BioAssay (NCATS)
# Several values for one entry are separate records, joined by “and”; a condition that tells them apart may be missing. Equal entries are not always repeated. Inconclusive results are not listed. A call without a number means that no potency is given here. Activity calls are given as the source filed them. Unless noted, the call rests on the fitted dose curve; in most records, active means well fitted curve in the direction sought with a large enough effect; inconclusive means small, poorly fitted or top-dose-only effect, or another doubt; inactive means no such curve, though single readings can be large; an effect the other way counts as inactive or inconclusive.
# Legend:
# [1] = Cell Viability - BJ (AID 421; calls by dose curve;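 further: potency means the concentration at half of the fitted maximal effect; cells exposed to compound for 40 hours at 37 °C before readout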); conditions: BJ fibroblast viability, qHTS
# How it was run: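 Luminescent ATP signal (CellTiter-Glo, 20 min at room temperature) served as the read-out of viable BJ cells after 40 hours of compound treatment. Responses were scaled between DMSO and 100 uM tamoxifen, and AC50 values were obtained by Hill modeling.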
# [2] = Cell Viability - Jurkat (AID 426;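 active means dose-dependent loss of cell ATP signal giving a full or clear fitted curve, ranked by lower potency value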;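 further: potency means the concentration at half of the fitted maximal effect; cells exposed to compound for 40 hours at 37 °C before ATP read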); conditions: qHTS
# How it was run: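 Cells of the human T-cell leukemia line Jurkat (E6-1) are seeded at 5000 per well, treated with compound across a concentration range for 40 hours at 37 °C, then lysed with CellTiter-Glo; luminescence reports ATP.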
# [3] = Cell Viability - Hek293 (AID 427;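 active means compounds whose dose-response curve shows a full or clear partial loss of cell viability, called from curve shape rather than a numeric limit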;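 further: potency means the concentration at half of the fitted maximal effect; cells exposed to compound for 40 hours at 37 °C before reading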); conditions: qHTS
# How it was run: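 Luminescent ATP read-out (CellTiter-Glo, 20 min RT) after 40 hr compound exposure at 37 °C in complete medium. Signal normalized to DMSO (basal) and 100 uM tamoxifen (100% inhibition); concentration-response fitted with the standard Hill equation to give AC50.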
# [4] = Cell Viability - HepG2 (AID 433; calls by dose curve;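 further: potency means the concentration at half of the fitted maximal effect; potency for ATP loss meaning cytotoxicity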); conditions: qHTS
# How it was run: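 HepG2 hepatocellular carcinoma cells (1500/well) were treated with compounds for 40 h at 37 °C in complete medium; intracellular ATP was read by CellTiter-Glo luminescence. Data were normalized to DMSO and 100 uM tamoxifen, and AC50 came from Hill fits.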
# [5] = Cell Viability - SK-N-SH (AID 435; calls by dose curve;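 further: potency means the concentration at half of the fitted maximal effect; compound exposure lasted 40 h at 37 °C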); conditions: SK-N-SH neuroblastoma cell viability qHTS
# How it was run: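 SK-N-SH human neuroblastoma cells (1500/well) were exposed to compounds in complete medium for 40 h at 37 °C, and intracellular ATP was then measured by CellTiter-Glo luminescence. AC50 was taken from Hill fits, normalized to DMSO and 100 uM tamoxifen.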
# [6] = Cell Viability - Renal Proximal Tubule (AID 545); conditions: renal proximal tubule cells viability; series mostly up to 91.7 µM; further: nearly all actives have a fitted effect of over 40% in size
# How it was run: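 Primary rat renal proximal tubule cells (1000/well) were treated with compounds for 40 hr at 37 °C in complete medium. Intracellular ATP was measured by CellTiter-Glo luminescence, and AC50 values came from Hill-equation fits of concentration-response data.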
# [7] = Cellular Toxicity (caspase-3) HUV-EC-C (AID 656); conditions: HUV-EC-C cells, caspase-3 activation (apoptosis), vehicle = 0, 100 µM tamoxifen = 100%; series mostly up to 92.2 µM
# How it was run: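 HUV-EC-C endothelial cells, 1000/well, were pre-incubated 5 hr at 37°C, then exposed to compounds for 16 hr at 37°C. Caspase-Glo 3/7 luminescence was read after 20 min at room temperature. AC50 came from Hill fits, normalized to DMSO and 100 uM tamoxifen.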
# [8] = Cellular Toxicity (caspase-3) SHSY5Y (AID 657); conditions: SH-SY5Y caspase-3 activation, DMSO zero, 10 µM staurosporine = 100%; series mostly up to 91.7 µM
# How it was run: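 SH-SY5Y human neuroblastoma cells (1500/well) were treated with compounds for 16 h at 37 °C, then Caspase-Glo 3/7 luminescence was read after 1 h at room temperature. Data normalized to DMSO and 10 uM staurosporine; AC50 from Hill fits.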
# [9] = Cellular Toxicity (caspase-3) MRC-5 (AID 659); conditions: MRC-5 cells, luminescence, normalized: DMSO 0%, 10 µM staurosporine 100%; series mostly up to 91.7 µM
# How it was run: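 MRC-5 fibroblasts, 1500/well; 16 h cpd, 37 °C; Caspase-Glo 3/7, 1 h RT; lumi read. Norm: DMSO = 0%, 10 uM staurosporine = 100%. Hill-fit AC50 from qHTS conc-response.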
# [10] = MultiTox-Fluor Cytotoxicity Assay - LYMP1-002 - Live Cells (AID 955); conditions: LYMP1-002 lymphoblastoid live-cell protease fluorescence viability; series mostly up to 46.1 µM
# How it was run: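 Cells were seeded at 2500 per well and incubated 5 hr. Compounds were then added for 16 hr at 37 C, followed by MultiTox-Fluor reagent for 60 min at room temperature and fluorescence reading of viable-cell protease signal.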
# [11] = Cell Viability - LYMP1-003 - Assay at 24 hr (AID 963); conditions: LYMP1-003 lymphoblastoid cell viability; series mostly up to 92.2 µM
# How it was run: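 Cytotoxicity is scored as a concentration-dependent fall in ATP-linked luciferase signal in human lymphoblastoid LYMP1-003 cells treated 24 hr at 37 C in complete culture medium.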
# [12] = Cell Viability - LYMP2-009 (AID 968); conditions: LYMP2-009 lymphoblastoid cell viability; series mostly up to 92.2 µM; further: nearly all actives have a fitted effect of over 55% in size; further: potency means the concentration at half of the fitted maximal effect
# [13] = Cell Viability - LYMP2-017 (AID 972); conditions: LYMP2-017 lymphoblastoid cell viability; series mostly up to 92.2 µM; further: nearly all actives have a fitted effect of over 55% in size
# How it was run: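 Cytotoxicity is scored as a concentration-dependent drop in cellular ATP in a human lymphoblastoid line after 24 hr treatment at 37 C. Values are AC50s from Hill-equation modelling.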
# [14] = Cell Viability - LYMP2-025 (AID 976); conditions: LYMP2-025 lymphoblastoid cell viability; series mostly up to 92.2 µM
# How it was run: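 Acute cytotoxicity is scored as a concentration-dependent fall in intracellular ATP, measured by luciferase luminescence, in human lymphoblastoid LYMP2-025 cells exposed to compound for 24 hours at 37 C. AC50 values come from standard Hill fits.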
# [15] = Cell Viability - LYMP2-016 (AID 984); conditions: LYMP2-016 lymphoblastoid cell viability, qHTS; series mostly up to 92.2 µM; further: nearly all actives have a fitted effect of over 55% in size
# How it was run: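 Human lymphoblastoid cells (LYMP2-016), 2500/well in complete medium, preincubated 5 hr at 37 C, then compound-treated 24 hr at 37 C. Intracellular ATP read by CellTiter-Glo luminescence after 30 min at room temperature; AC50 from Hill-equation concentration-response fits.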
# [16] = Cell Viability - LYMP2-024 (AID 988); conditions: LYMP2-024 lymphoblastoid cell viability; series mostly up to 92.2 µM; further: nearly all actives have a fitted effect of over 60% in size
# How it was run: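 qHTS cytotoxicity, human lymphoblastoid line, complete medium; 24 h cpd treatment, 37 C; CellTiter-Glo ATP luminescence readout; tetraoctylammonium bromide positive control; AC50 via Hill fit.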
# [17] = qHTS Assay for Identification of Small Molecule Inducers of Hypoxia Response (AID 2120; active means well fitted curve in the direction sought with a large enough effect in the signal ratio, with a control signal flat, not every such curve was filed as active; the % refers to the signal ratio); conditions: hypoxia response reporter cells, beta-lactamase ratio readout; series mostly up to 104 µM
# How it was run: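 Cell-based qHTS for reporter induction: hypoxia response element controlled beta-lactamase in ME-180 cells. Compounds incubated 17 h at 37 degrees C; activity from blue/green (460/530 nm) ratio, inducers ranked by AC50.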
# [18] = qHTS assay for small molecule agonists of retinoid X receptor alpha signaling (AID 588544); conditions: HEK293T RXRa-UAS-bla, beta-lactamase reporter, 18 h; 530 nm emission
# [19] = molecular target: Peroxisome proliferator-activated receptor alpha (Homo sapiens) (UniProt Q07869); test: qHTS assay for small molecule agonists of the peroxisome proliferator-activated receptor alpha (PPARalpha) signaling pathway (AID 651778); conditions: PathHunter PPARalpha complementation, chemiluminescence, 6 h; stronger effect = higher value
# How it was run: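 Enzyme-fragment complementation assay in which ligand-bound PPARalpha translocates and forms an active enzyme that generates chemiluminescence. Cells were plated overnight, exposed to compound for 6 hr at 37 C, and then given detection reagent for 60 min at room temperature.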
# [20] = qHTS assay for small molecule agonists of the antioxidant response element (ARE) signaling pathway measured by Nrf2-dependant transcriptional activity - cell viability counter screen (AID 720653; active means well fitted curve in the direction sought with a large enough effect in the repeat runs; an effect the other way counts as inactive or inconclusive); conditions: ARE-bla HepG2 viability, CellTiter-Glo ATP luminescence, 16 h; stronger effect = lower value
# How it was run: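 ARE-bla HepG2 cells treated with compounds for 16 h at 37C; this counter screen measures viability as intracellular ATP by CellTiter-Glo luminescence after 30 min at room temperature.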
# Sequence of Peroxisome proliferator-activated receptor alpha (Homo sapiens) (Q07869 whole entry, looked up, the tested form may be a part): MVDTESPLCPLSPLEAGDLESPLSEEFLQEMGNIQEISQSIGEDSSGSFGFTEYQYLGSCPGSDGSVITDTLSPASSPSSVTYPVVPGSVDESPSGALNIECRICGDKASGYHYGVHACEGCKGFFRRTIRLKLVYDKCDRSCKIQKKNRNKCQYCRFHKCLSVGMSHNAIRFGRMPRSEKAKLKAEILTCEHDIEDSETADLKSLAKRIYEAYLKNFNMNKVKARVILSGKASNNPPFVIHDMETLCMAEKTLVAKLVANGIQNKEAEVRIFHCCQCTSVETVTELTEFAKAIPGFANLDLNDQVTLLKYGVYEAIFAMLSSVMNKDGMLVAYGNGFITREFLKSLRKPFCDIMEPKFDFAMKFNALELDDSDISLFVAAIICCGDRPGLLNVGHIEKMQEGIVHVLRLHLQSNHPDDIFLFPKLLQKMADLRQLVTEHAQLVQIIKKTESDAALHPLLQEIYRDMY
SMILES,Potency [1],Potency [2],Potency [3],Potency [4],Potency [5],outcome [6],outcome [7],outcome [8],outcome [9],outcome [10],outcome [11],Potency [12],Potency [13],Potency [14],Potency [15],Potency [16],Potency [17],max response [18],max response [19],max response [20]
C=CCCC#N,> 92 µM (inactive),> 92 µM (inactive),> 92 µM (inactive),> 92 µM (inactive),> 92 µM (inactive),inactive,inactive,inactive,inactive,inactive,inactive,inactive,inactive,inactive,inactive,inactive,inactive,-8.63%,-3.78% (inactive),-16.2% (inactive)
CCCCCOC(=O)c1ccccc1C(=O)OCCCCC,> 92 µM (inactive),> 92 µM (inactive),> 92 µM (inactive),> 92 µM (inactive),> 92 µM (inactive),inactive,inactive,inactive,inactive,inactive,inactive,inactive,inactive,inactive,inactive,inactive,inactive,-10.9% and 3.25%,-4.34% (inactive) and -0.557% (inactive),0.29% (inactive) and 4.72% (inactive)
ClCc1ccccc1,> 92 µM (inactive),> 92 µM (inactive),> 92 µM (inactive),> 92 µM (inactive),> 92 µM (inactive),inactive,inactive,inactive,inactive,inactive,inactive,inactive,inactive,inactive,inactive,inactive,inactive,-0.901%,3.28% (inactive),16.1% (inactive)
OCCBr,> 92 µM (inactive),> 92 µM (inactive),> 92 µM (inactive),> 92 µM (inactive),> 92 µM (inactive),inactive,inactive,inactive,inactive,inactive,inactive,inactive,inactive,inactive,inactive,inactive,inactive,1.51%,2.96% (inactive),1.65% (inactive)
O=[N+]([O-])c1ccccc1-c1ccccc1,> 92 µM (inactive),> 92 µM (inactive),> 92 µM (inactive),> 92 µM (inactive),> 92 µM (inactive),inactive,inactive,inactive,inactive,inactive,inactive,inactive,inactive,inactive,inactive,inactive,inactive,-6.95%,-6.56% (inactive),1.78% (inactive)
COc1ccc(C=O)cc1,> 92 µM (inactive),> 92 µM (inactive),> 92 µM (inactive),> 92 µM (inactive),> 92 µM (inactive),inactive,inactive,inactive,inactive,inactive,inactive,inactive,inactive,inactive,inactive,inactive,inactive,-0.469%,2.57% (inactive),7.96% (inactive)
O=[N+]([O-])c1ccc(Cl)cc1,> 92 µM (inactive),> 92 µM (inactive),> 92 µM (inactive),> 92 µM (inactive),> 92 µM (inactive),inactive,inactive,inactive,inactive,inactive,inactive,inactive,inactive,inactive,inactive,inactive,inactive,-17.3% and -9.79%,-4.31% (inactive) and 0.471% (inactive),-7.74% (inactive) and 0.776% (inactive)
CCSC(=O)N1CCCCCC1,> 92 µM (inactive),> 92 µM (inactive),> 92 µM (inactive),> 92 µM (inactive),> 92 µM (inactive),inactive,inactive,inactive,inactive,inactive,inactive,inactive,inactive,inactive,inactive,inactive,inactive,-15.2% and -3.96%,3.66% (inactive) and -1.17% (inactive),-5.76% (inactive) and -1.37% (inactive)
O=[N+]([O-])c1cccc(O)c1,> 92 µM (inactive),> 92 µM (inactive),> 92 µM (inactive),> 92 µM (inactive),> 92 µM (inactive),inactive,inactive,inactive,inactive,inactive,inactive,inactive,inactive,inactive,inactive,inactive,inactive,0.893%,-4.41% (inactive),-0.267% (inactive)
S=C1NCCN1,> 92 µM (inactive),> 92 µM (inactive),> 92 µM (inactive),> 92 µM (inactive),> 92 µM (inactive),inactive,inactive,inactive,inactive,inactive,inactive,inactive,inactive,inactive,inactive,inactive,inactive,-9.74% and -4.86%,-2.28% (inactive) and 8.96% (inactive),4.7% (inactive) and 5.28% (inactive)
OCCOCCO,> 92 µM (inactive),> 92 µM (inactive),> 92 µM (inactive),> 92 µM (inactive),> 92 µM (inactive),inactive,inactive,inactive,inactive,inactive,inactive,inactive,inactive,inactive,inactive,inactive,inactive,-9.96%,-3.41% (inactive),-0.406% (inactive)
CN(C)C(=O)Cl,> 92 µM (inactive),> 92 µM (inactive),> 92 µM (inactive),> 92 µM (inactive),> 92 µM (inactive),inactive,inactive,inactive,inactive,inactive,inactive,inactive,inactive,inactive,inactive,inactive,inactive,-5.01%,-4.05% (inactive),-21% (inactive)
Cc1ccc(N)c(N)c1,> 92 µM (inactive),9.63 µM (active),> 92 µM (inactive),> 92 µM (inactive),> 92 µM (inactive),inactive,inactive,inactive,inactive,inactive,,25.1 µM (active),,inactive,inactive,,inactive,-6.94%,-2.85% (inactive),-6.6% (inactive)
CC(C)(OOC(C)(C)c1ccccc1)c1ccccc1,> 92 µM (inactive),> 92 µM (inactive),> 92 µM (inactive),> 92 µM (inactive),> 92 µM (inactive),inactive,inactive,inactive,inactive,inactive,inactive,inactive,inactive,inactive,inactive,inactive,inactive,-7.49% and -13.6%,-0.439% (inactive) and 3.52% (inactive),-15.2% (inactive) and -2.58% (inactive)
CCCBr,> 92 µM (inactive),> 92 µM (inactive),> 92 µM (inactive),> 92 µM (inactive),> 92 µM (inactive),inactive,inactive,inactive,inactive,inactive,inactive,inactive,inactive,inactive,inactive,inactive,inactive,-13.5%,-0.188% (inactive),-3.32% (inactive)
O=S(=O)(Cl)c1ccccc1,> 92 µM (inactive),,> 92 µM (inactive),> 92 µM (inactive),> 92 µM (inactive),inactive,inactive,,inactive,inactive,inactive,inactive,inactive,inactive,inactive,inactive,inactive,-12.3%,-0.206% (inactive) and -0.679% (inactive),9.62% (inactive) and -3.03% (inactive)
